Values joined by “and” are separate entries in the source; they are usually repeats but may differ in a detail not shown here. Identical values can stand only once. The campaign covered roughly 5,500 compounds. About 2,000 (36%) were called active. About 18% were inconclusive and are not listed. Cut-off read from the data, not from the text of the source: active = normalized growth mostly below about 0.91 (no sharp cut-off); inconclusive = no clear call, values can overlap the other calls; inactive = mostly above about 0.92. The list shows a part of the results.
Assay: chemical genetic growth profiling, strain panel (AID 1159580);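 note: tested at 20 µM; growth read once vehicle control cultures reached saturation at 30 °C; 1 = growth at the plate median or of vehicle wells; lower values mean less growth of the strain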
Conditions: S. cerevisiae deletion strains, growth OD

Measured: normalized growth

COc1ccc(C(=O)c2ccccc2)c(O)c1
active: locus YAL026C, strain drs2, stronger effect = lower value 0.74 | locus YAL030W, strain snc1, stronger effect = lower value 0.841 | locus YBL061C, strain skt5, stronger effect = lower value 0.762 | locus YBR009C, strain hhf1, stronger effect = lower value 0.789 | locus YBR023C, strain chs3, stronger effect = lower value 0.807 | locus YBR171W, strain sec66, stronger effect = lower value 0.769 | locus YBR231C, strain swc5, stronger effect = lower value 0.834 | locus YBR279W, strain paf1, stronger effect = lower value 0.854 | locus YCL011C, strain gbp2, stronger effect = lower value 0.78 | locus YCL016C, strain dcc1, stronger effect = lower value 0.792 | locus YCL061C, strain MRC1, stronger effect = lower value 0.791 | locus YCL069W, strain vba3, stronger effect = lower value 0.779 | locus YCR088W, strain abp1, stronger effect = lower value 0.833 | locus YDL005C, strain med2, stronger effect = lower value 0.903 | locus YDL035C, strain GPR1, stronger effect = lower value 0.855 | locus YDL040C, strain nat1, stronger effect = lower value 0.861 | locus YDL074C, strain BRE1, stronger effect = lower value 0.691 | locus YDL192W, strain arf1, stronger effect = lower value 0.808 | locus YDR001C, strain nth1, stronger effect = lower value 0.863 | locus YDR069C, strain doa4, stronger effect = lower value 0.879 | locus YDR101C, strain arx1, stronger effect = lower value 0.868 | locus YDR137W, strain rgp1, stronger effect = lower value 0.451 | locus YDR159W, strain sac3, stronger effect = lower value 0.671 | locus YDR162C, strain NBP2, stronger effect = lower value 0.671 | locus YDR195W, strain ref2 1.16 [resistant] | locus YDR297W, strain sur2, stronger effect = lower value 0.853 | locus YDR318W, strain mcm21, stronger effect = lower value 0.833 | locus YDR334W, strain swr1, stronger effect = lower value 0.859 | locus YDR335W, strain msn5, stronger effect = lower value 0.758 | locus YDR388W, stronger effect = lower value 0.881 | locus YDR392W, strain spt3, stronger effect = lower value 0.43 | locus YDR502C, strain sam2, stronger effect = lower value 0.804 | locus YEL003W, strain gim4, stronger effect = lower value 0.778 | locus YEL037C, strain rad23, stronger effect = lower value 0.841 | locus YEL061C, strain CIN8 (second series), stronger effect = lower value 0.813 | locus YER015W, strain faa2, stronger effect = lower value 0.752 | locus YER016W, strain bim1, stronger effect = lower value 0.862 | locus YER110C, stronger effect = lower value 0.891 | locus YER111C, strain swi4, stronger effect = lower value 0.797 | locus YER155C, strain BEM2 (second series), stronger effect = lower value 0.24 | locus YER155C, strain BEM2, stronger effect = lower value 0.926 | locus YER167W, strain BCK2, stronger effect = lower value 0.837 | locus YFR010W, strain ubp6, stronger effect = lower value 0.888 | locus YGL078C, strain dbp3, stronger effect = lower value 0.911 | locus YGL086W, strain mad1, stronger effect = lower value 0.828 | locus YGL167C, strain pmr1, stronger effect = lower value 0.772 | locus YGL173C, strain kem1, stronger effect = lower value 0.72 | locus YGL227W, strain vid30, stronger effect = lower value 0.84 | locus YGL240W, strain doc1, stronger effect = lower value 0.609 | locus YGL253W, strain hxk2, stronger effect = lower value 0.686 | locus YGR135W, strain pre9, stronger effect = lower value 0.729 | locus YGR229C, strain SMI1, stronger effect = lower value 0.558 | locus YGR252W, strain gcn5, stronger effect = lower value 0.666 | locus YHR013C, strain ard1, stronger effect = lower value 0.757 | locus YHR027C, strain rpn1, stronger effect = lower value 0.87 | locus YHR079C, strain IRE1 (second series), stronger effect = lower value 0.894 | locus YHR079C, strain IRE1, stronger effect = lower value 0.842 | locus YHR094C, strain hxt1, stronger effect = lower value 0.915 | locus YHR142W, strain chs7, stronger effect = lower value 0.541 | locus YHR200W, strain rpn10, stronger effect = lower value 0.861 | locus YIL066C, strain RNR3, stronger effect = lower value 0.827 | locus YIL125W, strain kgd1, stronger effect = lower value 0.898 | locus YIR030C, strain dcg1, stronger effect = lower value 0.906 | locus YJL092W, strain hpr5, stronger effect = lower value 0.827 | locus YJL095W, strain BCK1 (second series), stronger effect = lower value 0.703 | locus YJL095W, strain BCK1, stronger effect = lower value 0.699 and 0.86 | locus YJL115W, strain asf1, stronger effect = lower value 0.869 | locus YJL129C, strain trk1, stronger effect = lower value 0.649 | locus YJL154C, strain vps35, stronger effect = lower value 0.882 | locus YJL164C, strain tpk1, stronger effect = lower value 0.805 | locus YJL166W, strain qcr8, stronger effect = lower value 0.742 | locus YJL168C, strain set2, stronger effect = lower value 0.913
0.755 (active) and 0.874 (inactive): locus YHR030C, strain SLT2, stronger effect = lower value
inactive: locus YAL013W, strain DEP1, stronger effect = lower value 0.914 | locus YAL021C, strain ccr4, stronger effect = lower value 0.918 | locus YBR021W, strain FUR4, stronger effect = lower value 0.975 | locus YBR229C, strain ROT2, stronger effect = lower value 0.956 | locus YCL029C, strain bik1, stronger effect = lower value 0.92 | locus YDL101C, strain DUN1, stronger effect = lower value 0.963 | locus YDL134C, strain PPH21, stronger effect = lower value 0.949 | locus YDL185W, strain tfp1, stronger effect = lower value 0.908 | locus YDR150W, strain NUM1, stronger effect = lower value 0.934 | locus YEL061C, strain CIN8, stronger effect = lower value 0.939 | locus YGL248W, strain PDE1, stronger effect = lower value 0.944 | locus YGR078C, strain PAC10, stronger effect = lower value 0.859 | locus YHR129C, strain ARP1, stronger effect = lower value 0.936 | locus YIL073C, strain SPO22, stronger effect = lower value 0.75 | locus YJL134W, strain LCB3, stronger effect = lower value 0.945 | locus YJL187C, strain SWE1 (second series), stronger effect = lower value 0.943 | locus YJR043C, strain POL32, stronger effect = lower value 0.879 | locus YJR066W, strain TOR1, stronger effect = lower value 0.835

From PubChem BioAssay AID1159580 (chemical genetic matrix, 2015)
